Article PMC7862700, “An all-to-all approach to the identification of sequence-specific readers for epigenetic DNA modifications on cytosine”

Experiments:
Experiment in all cases: DAPPL (digital affinity profiling via proximity ligation, sequencing); 10 mM Tris-HCl pH 7.5, 50 mM NaCl, 1 mM DTT, 4% glycerol, room temperature, 30 min; GST-TFs on glutathione beads, 16-mer random dsDNA library, 0.1% formaldehyde crosslink after washing; high values mean tight binding
Conditions in all cases: protein: recombinant; tags: N-terminal GST; dsDNA, one strand shown
[1] = target: T1, FEV (Homo sapiens, UniProt Q99581 1-238)
T1 sequence: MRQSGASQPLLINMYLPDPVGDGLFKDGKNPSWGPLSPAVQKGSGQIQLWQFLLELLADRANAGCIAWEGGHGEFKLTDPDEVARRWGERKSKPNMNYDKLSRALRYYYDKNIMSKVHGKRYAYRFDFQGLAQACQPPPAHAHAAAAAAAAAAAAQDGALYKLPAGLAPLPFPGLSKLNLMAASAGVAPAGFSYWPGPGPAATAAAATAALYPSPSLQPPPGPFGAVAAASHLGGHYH
Procedure, shortened: (§1)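 A tag-only sample was pooled with DNA-barcoded human transcription factors that had been expressed in yeast as GST fusions and captured on glutathione beads. The pools were incubated for 30 min at room temperature with 200 nmole of a random double-stranded 16-mer DNA library in Tris/NaCl/DTT/glycerol buffer, then washed, crosslinked with 0.1% formaldehyde, proximity-ligated (BsaI/T4 ligase, 1 h, 37 °C), PCR-amplified and sequenced on an Illumina NextSeq500. Binding signal is each hexamer's read frequency for a factor divided by its frequency for the tag-only sample.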

[2] = target: ETV5 (Homo sapiens, UniProt P41161 1-510)
ETV5, sequence (P41161 whole entry): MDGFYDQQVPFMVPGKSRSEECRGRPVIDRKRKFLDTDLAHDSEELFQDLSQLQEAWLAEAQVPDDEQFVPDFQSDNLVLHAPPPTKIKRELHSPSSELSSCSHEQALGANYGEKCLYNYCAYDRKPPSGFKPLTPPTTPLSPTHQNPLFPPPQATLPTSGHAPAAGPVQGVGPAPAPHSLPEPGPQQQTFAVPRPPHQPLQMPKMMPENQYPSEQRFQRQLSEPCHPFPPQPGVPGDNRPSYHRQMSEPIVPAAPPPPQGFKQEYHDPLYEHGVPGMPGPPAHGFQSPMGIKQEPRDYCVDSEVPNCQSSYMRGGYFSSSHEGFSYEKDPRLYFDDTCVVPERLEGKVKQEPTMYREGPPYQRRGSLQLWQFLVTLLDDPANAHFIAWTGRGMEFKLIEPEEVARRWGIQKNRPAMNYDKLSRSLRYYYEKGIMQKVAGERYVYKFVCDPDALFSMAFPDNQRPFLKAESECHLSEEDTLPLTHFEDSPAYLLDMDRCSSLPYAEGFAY
Procedure, shortened: as §1

[3] = target: T2, SPIC (Homo sapiens, UniProt Q8N5J4 1-248)
T2 sequence: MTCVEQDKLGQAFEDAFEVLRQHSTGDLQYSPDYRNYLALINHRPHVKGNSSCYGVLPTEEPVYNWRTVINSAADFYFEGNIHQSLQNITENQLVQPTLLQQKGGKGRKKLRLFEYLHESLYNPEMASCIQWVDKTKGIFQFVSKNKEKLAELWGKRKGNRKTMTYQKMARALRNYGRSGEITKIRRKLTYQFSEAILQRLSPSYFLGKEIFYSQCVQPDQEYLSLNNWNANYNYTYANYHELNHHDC
Procedure, shortened: as §1

[4] = target: ELF4 (Homo sapiens, UniProt Q99607 1-663)
ELF4, sequence (Q99607 whole entry): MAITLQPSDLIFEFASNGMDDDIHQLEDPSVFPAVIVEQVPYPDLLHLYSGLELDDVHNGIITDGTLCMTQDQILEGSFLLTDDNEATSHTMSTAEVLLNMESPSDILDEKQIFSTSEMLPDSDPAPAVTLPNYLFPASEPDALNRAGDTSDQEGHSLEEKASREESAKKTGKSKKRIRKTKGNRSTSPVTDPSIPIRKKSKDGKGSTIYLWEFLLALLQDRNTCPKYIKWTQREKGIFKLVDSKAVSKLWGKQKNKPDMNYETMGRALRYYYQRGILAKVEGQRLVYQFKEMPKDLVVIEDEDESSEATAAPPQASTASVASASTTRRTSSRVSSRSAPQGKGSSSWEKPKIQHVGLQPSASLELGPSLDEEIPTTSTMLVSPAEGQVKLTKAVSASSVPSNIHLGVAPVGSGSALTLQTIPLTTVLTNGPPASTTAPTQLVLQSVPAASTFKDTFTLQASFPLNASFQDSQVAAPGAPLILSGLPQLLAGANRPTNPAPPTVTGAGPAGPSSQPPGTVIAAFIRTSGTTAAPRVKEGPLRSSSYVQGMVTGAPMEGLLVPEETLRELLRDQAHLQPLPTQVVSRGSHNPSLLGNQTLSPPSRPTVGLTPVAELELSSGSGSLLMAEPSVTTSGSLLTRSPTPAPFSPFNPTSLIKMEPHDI
Procedure, shortened: as §1

[5] = target: T3, ELK4 (Homo sapiens, UniProt P28324-2 1-405)
T3 sequence: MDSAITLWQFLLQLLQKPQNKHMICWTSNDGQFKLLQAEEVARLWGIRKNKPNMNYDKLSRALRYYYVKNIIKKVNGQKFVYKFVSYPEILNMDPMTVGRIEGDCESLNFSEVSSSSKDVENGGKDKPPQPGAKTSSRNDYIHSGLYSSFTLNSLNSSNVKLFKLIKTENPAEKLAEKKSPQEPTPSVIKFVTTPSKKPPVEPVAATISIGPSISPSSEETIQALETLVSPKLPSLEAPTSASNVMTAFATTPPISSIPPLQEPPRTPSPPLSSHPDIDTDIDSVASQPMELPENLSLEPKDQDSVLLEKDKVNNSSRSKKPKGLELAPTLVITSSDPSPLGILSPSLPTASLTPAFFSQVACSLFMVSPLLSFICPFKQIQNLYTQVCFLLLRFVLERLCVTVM
Procedure, shortened: as §1

[6] = target: T4, ETV2 (Homo sapiens, UniProt O00321 1-342)
T4 sequence: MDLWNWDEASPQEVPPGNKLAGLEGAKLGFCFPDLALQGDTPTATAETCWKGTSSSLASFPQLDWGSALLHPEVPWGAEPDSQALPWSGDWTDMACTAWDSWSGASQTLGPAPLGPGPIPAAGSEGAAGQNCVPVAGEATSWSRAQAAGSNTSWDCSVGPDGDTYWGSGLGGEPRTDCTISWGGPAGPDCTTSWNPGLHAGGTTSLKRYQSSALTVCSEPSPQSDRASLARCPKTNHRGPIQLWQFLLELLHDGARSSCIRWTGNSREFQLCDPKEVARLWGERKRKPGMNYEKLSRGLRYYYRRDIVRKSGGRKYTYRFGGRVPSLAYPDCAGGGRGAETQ
Procedure, shortened: as §1

[7] = target: T5, ELF3 (Homo sapiens, UniProt P78545 1-371)
T5 sequence: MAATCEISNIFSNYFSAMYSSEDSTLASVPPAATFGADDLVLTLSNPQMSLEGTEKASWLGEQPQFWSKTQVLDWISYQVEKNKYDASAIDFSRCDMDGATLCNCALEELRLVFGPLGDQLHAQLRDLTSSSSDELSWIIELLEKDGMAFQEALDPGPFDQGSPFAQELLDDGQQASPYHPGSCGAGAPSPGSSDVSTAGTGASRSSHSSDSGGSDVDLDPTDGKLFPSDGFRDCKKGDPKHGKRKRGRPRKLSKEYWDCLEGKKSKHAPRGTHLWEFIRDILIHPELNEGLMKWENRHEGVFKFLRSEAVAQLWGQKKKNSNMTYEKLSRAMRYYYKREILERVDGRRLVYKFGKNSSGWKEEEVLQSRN
Procedure, shortened: as §1

[8] = target: ETV1 (Homo sapiens, UniProt P50549 1-477)
ETV1, sequence (P50549 whole entry): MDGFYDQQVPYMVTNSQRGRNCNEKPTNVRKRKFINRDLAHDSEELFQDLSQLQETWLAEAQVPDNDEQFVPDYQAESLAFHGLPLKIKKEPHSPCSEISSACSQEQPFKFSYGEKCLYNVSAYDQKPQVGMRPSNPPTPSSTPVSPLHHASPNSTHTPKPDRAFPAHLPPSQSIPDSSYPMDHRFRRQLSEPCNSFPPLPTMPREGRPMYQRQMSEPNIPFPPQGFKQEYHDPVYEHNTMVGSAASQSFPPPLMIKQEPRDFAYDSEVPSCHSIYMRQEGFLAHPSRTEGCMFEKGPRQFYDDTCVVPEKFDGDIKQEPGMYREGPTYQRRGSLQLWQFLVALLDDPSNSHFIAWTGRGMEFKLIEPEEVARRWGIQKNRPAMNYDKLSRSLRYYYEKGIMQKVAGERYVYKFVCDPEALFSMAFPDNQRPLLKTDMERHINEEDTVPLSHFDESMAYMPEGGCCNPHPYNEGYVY
Procedure, shortened: as §1

[9] = target: T6, ERF (Homo sapiens, UniProt P50548 1-548)
T6 sequence: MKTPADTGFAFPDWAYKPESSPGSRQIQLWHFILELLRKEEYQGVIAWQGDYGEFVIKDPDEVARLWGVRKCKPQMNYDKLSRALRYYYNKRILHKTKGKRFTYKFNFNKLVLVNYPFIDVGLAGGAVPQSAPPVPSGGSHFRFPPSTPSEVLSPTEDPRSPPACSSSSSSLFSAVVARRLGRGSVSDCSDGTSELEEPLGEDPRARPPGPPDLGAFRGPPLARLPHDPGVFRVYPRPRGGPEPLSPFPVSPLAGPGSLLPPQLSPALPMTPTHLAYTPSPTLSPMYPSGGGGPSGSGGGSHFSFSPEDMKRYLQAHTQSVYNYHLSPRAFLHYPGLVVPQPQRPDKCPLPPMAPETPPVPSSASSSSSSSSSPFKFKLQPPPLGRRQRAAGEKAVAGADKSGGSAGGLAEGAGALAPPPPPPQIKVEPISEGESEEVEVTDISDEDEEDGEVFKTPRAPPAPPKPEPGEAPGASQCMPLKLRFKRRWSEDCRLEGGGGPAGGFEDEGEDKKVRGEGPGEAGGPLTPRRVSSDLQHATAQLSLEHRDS
Procedure, shortened: as §1

[10] = target: T7, ETV3L (Homo sapiens, UniProt Q6ZN32 1-361)
T7 sequence: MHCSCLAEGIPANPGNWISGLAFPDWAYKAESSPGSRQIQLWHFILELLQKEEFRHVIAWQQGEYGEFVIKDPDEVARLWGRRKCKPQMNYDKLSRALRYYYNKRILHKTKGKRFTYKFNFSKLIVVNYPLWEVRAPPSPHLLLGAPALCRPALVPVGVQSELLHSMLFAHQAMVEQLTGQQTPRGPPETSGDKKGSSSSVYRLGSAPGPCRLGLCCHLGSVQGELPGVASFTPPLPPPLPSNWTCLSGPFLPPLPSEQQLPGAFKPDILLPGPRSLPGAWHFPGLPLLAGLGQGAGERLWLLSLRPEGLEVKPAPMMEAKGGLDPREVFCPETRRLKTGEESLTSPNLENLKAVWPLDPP
Procedure, shortened: as §1

[11] = target: T8, ETS2 (Homo sapiens, UniProt P15036 1-469)
T8 sequence: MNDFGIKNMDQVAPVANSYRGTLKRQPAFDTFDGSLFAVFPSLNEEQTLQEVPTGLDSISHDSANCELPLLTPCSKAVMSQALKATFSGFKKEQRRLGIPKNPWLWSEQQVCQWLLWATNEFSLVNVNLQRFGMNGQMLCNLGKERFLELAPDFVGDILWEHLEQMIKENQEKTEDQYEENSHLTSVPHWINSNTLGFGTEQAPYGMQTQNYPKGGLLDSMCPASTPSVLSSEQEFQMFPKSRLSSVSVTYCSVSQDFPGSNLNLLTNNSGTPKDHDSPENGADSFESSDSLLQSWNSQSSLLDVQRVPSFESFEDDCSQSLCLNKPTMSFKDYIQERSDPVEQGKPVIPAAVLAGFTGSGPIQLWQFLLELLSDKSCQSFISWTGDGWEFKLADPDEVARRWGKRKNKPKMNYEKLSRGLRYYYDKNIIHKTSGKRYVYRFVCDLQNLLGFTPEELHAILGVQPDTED
Procedure, shortened: as §1

[12] = target: T9, SPDEF (Homo sapiens, UniProt O95238 1-335)
T9 sequence: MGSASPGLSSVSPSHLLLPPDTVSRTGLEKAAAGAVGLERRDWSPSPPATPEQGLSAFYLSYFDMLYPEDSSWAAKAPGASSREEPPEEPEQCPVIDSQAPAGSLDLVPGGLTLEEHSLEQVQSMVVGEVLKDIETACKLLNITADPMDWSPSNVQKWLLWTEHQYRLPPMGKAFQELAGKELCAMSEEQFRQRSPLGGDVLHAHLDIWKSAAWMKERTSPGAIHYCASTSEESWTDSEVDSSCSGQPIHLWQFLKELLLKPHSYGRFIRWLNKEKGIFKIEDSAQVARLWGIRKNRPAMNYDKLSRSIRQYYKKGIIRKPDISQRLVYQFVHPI
Procedure, shortened: as §1

[13] = target: T10, ETV7 (Homo sapiens, UniProt Q9Y603 1-341)
T10 sequence: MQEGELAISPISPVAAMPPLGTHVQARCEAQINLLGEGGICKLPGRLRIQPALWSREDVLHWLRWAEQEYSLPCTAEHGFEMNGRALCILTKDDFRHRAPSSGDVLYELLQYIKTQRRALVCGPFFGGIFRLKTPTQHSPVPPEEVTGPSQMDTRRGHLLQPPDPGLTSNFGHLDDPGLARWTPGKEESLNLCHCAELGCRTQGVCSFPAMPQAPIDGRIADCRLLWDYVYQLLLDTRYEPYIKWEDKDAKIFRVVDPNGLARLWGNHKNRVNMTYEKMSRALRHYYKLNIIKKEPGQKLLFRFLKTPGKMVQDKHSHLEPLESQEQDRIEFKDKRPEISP
Procedure, shortened: as §1

[14] = target: T11, ELF5 (Homo sapiens, UniProt Q9UKW6-2 1-255)
T11 sequence: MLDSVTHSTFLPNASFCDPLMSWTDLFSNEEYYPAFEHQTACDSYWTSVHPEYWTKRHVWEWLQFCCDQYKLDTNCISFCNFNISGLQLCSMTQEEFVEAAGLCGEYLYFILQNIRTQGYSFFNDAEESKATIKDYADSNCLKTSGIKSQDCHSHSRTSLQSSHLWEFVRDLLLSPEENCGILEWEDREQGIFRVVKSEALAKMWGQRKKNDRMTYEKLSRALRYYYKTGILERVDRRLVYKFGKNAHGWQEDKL
Procedure, shortened: as §1

[15] = target: T12, ETV3 (Homo sapiens, UniProt P41162-2 1-143)
T12 sequence: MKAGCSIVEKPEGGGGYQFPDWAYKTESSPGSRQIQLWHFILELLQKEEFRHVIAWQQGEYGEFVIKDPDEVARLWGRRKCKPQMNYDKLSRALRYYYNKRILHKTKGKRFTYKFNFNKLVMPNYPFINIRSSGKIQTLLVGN
Procedure, shortened: as §1

[16] = target: ETV6 (Homo sapiens, UniProt P41212 1-452)
ETV6, sequence (P41212 whole entry): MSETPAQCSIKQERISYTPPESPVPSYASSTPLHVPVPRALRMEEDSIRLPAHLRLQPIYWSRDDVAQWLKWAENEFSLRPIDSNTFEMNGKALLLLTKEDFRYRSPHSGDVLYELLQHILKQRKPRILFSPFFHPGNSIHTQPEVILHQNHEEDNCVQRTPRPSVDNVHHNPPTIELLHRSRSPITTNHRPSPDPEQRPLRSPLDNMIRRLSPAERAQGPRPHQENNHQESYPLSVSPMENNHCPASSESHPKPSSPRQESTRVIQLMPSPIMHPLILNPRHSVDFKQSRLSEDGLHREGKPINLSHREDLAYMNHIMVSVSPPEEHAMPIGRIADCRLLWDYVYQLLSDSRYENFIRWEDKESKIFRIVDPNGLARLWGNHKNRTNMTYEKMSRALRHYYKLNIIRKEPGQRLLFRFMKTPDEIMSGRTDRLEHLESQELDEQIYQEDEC
Procedure, shortened: as §1

Sequence | binding signal [1] | binding signal [2] | binding signal [3] | binding signal [4] | binding signal [5] | binding signal [6] | binding signal [7] | binding signal [8] | binding signal [9] | binding signal [10] | binding signal [11] | binding signal [12] | binding signal [13] | binding signal [14] | binding signal [15] | binding signal [16]
CCCCCG | 1.2 fold enrichment (6-mer frequency, TF over GST control) | 1.08 fold enrichment (6-mer frequency, TF over GST control) | 1.14 fold enrichment (6-mer frequency, TF over GST control) | 1.18 fold enrichment (6-mer frequency, TF over GST control) | 1.16 fold enrichment (6-mer frequency, TF over GST control) | 1.03 fold enrichment (6-mer frequency, TF over GST control) | 1.22 fold enrichment (6-mer frequency, TF over GST control) | 1.04 fold enrichment (6-mer frequency, TF over GST control) | 1.17 fold enrichment (6-mer frequency, TF over GST control) | 1.13 fold enrichment (6-mer frequency, TF over GST control) | 1.06 fold enrichment (6-mer frequency, TF over GST control) | 1.13 fold enrichment (6-mer frequency, TF over GST control) | 1.05 fold enrichment (6-mer frequency, TF over GST control) | 1.07 fold enrichment (6-mer frequency, TF over GST control) | 1.22 fold enrichment (6-mer frequency, TF over GST control) | 1.12 fold enrichment (6-mer frequency, TF over GST control)
ATATGT | 1.11 fold enrichment (6-mer frequency, TF over GST control) | 1.1 fold enrichment (6-mer frequency, TF over GST control) | 1.18 fold enrichment (6-mer frequency, TF over GST control) | 1.14 fold enrichment (6-mer frequency, TF over GST control) | 1.21 fold enrichment (6-mer frequency, TF over GST control) | 1.04 fold enrichment (6-mer frequency, TF over GST control) | 1.14 fold enrichment (6-mer frequency, TF over GST control) | 1.12 fold enrichment (6-mer frequency, TF over GST control) | 1.25 fold enrichment (6-mer frequency, TF over GST control) | 1.17 fold enrichment (6-mer frequency, TF over GST control) | 1.19 fold enrichment (6-mer frequency, TF over GST control) | 1.13 fold enrichment (6-mer frequency, TF over GST control) | 1.16 fold enrichment (6-mer frequency, TF over GST control) | 1.13 fold enrichment (6-mer frequency, TF over GST control) | 1.1 fold enrichment (6-mer frequency, TF over GST control) | 1.07 fold enrichment (6-mer frequency, TF over GST control)
